From PubChem BioAssay AID862 (The Scripps Research Institute Molecular Screening Center, 2007)
Out of some 190,000 compounds screened, about 1,700 (0.89%) were called active. The sample holds actives, similar compounds and a random draw of the others, so the mix is not that of the screen.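 Rule for the calls: active = inhibition above the mean inhibition across all screened compounds plus 3 SD (cut at about 44% in these data); inactive = the rest.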

Test: IL-6 driven STAT3 reporter inhibitors, primary screen, U3A cells, luciferase, luminescence, MLSCN library (AID 862);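 note: 0% = DMSO only wells and 100% = 100 µM nifuroxazide control wells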
Details: IL-6 STAT3-luciferase reporter, at 5.5 µM, hits give high values, host cell line lacks STAT1
With `Cc1ccc(OCC(=O)Nc2ccc(S(=O)(=O)Nc3ccccn3)cc2)cc1` the inhibition was 4.3% (inactive). With `Cc1ccc2c(=O)oc(N(C)C)nc2c1` the inhibition was -6.4% (inactive). For `CC(C)CC(=O)N/C(N)=N/c1nc2ccccc2s1`, the inhibition was 47% (active). In the case of `O=C(Cn1cnc2ccccc21)N/N=C/c1ccco1`, the inhibition was 1.9% (inactive). With `Fc1ccc2[nH]c3c(N4CCN(Cc5ccc6c(c5)OCO6)CC4)ncnc3c2c1` the inhibition was 65.5% (active). In the case of `COC(=O)Cc1ccc(NC(=S)NCc2ccco2)cc1`, the inhibition was 2.5% (inactive). For `O=[N+]([O-])c1cc(S(=O)(=O)N2CCCC2)ccc1NN=C1CCCC1`, the inhibition was 8.3% (inactive). In the case of `O=c1c2c(nc3n1CCCCC3)sc1c(O)cccc12`, the inhibition was 64.8% (active). For `Cc1cc(NC(=O)CN2C(=O)NC(C)(CCc3ccccc3)C2=O)no1` (stereo unspecified), the inhibition was -5.6% (inactive). For `Cc1ccc2nc(-c3ccc(NC(=O)CN(C)S(=O)(=O)c4ccccc4)cc3)sc2c1`, the inhibition was 49.8% (active). In the case of `CCOc1cc(NC(=O)c2ccccn2)c(OCC)cc1NC(=O)c1ccc(OC)cc1`, the inhibition was 13.8% (inactive). In the case of `CCCOC(=O)c1[nH]c2c(c1C)C(=O)CC(c1cccs1)C2` (stereo unspecified), the inhibition was 3.8% (inactive). For `CN1c2ccccc2-c2nc3ccccc3n2C1c1ccco1` (stereo unspecified), the inhibition was 14% (inactive). For `Cc1cc(F)ccc1S(=O)(=O)Nc1ncnc2scc(-c3ccc(F)cc3)c12`, the inhibition was -1.8% (inactive). For `Cc1cc2nc(-c3ccc(NC(=O)c4cccnc4)cc3)oc2cc1C`, the inhibition was 7.8% (inactive). With `CC(=O)c1sc(NC(=O)c2ccc(C)cc2)nc1C` the inhibition was 33.2% (inactive). For `COc1ccc(S(=O)(=O)Nc2ccc3oc(C)c(C(C)=O)c3c2)cc1`, the inhibition was 46% (active). In the case of `Cc1cc(CNC(=O)c2cccc([N+](=O)[O-])c2)c2ccccc2n1`, the inhibition was 12.3% (inactive). In the case of `CCN1CCN(CC(=O)c2cc(OC)c(OC)c(OC)c2)CC1`, the inhibition was 11.2% (inactive). In the case of `Nc1nnc(SCn2nnc3ccccc3c2=O)s1`, the inhibition was 9.1% (inactive). For `Nc1ccc(Oc2ccc(Cl)cc2)cc1`, the inhibition was -0.6% (inactive). In the case of `O=C(Nc1ccc(CSc2ccccc2)cc1)c1ccc(CN2CCOCC2)cc1`, the inhibition was 72.7% (active). With `COc1ccc(/C=C/C(=O)c2ccc(NS(=O)(=O)c3ccc(C)cc3)cc2)cc1O` the inhibition was -5.1% (inactive). With `COc1ccc(-c2nc(-c3ccccc3)no2)c(OC)c1` the inhibition was 102% (active). For `CCOC(=O)N1CCC(NC(=O)C(NS(=O)(=O)c2ccc3c(c2)CCN3C(=O)CC)C(C)C)CC1` (stereo unspecified), the inhibition was 8.6% (inactive). With `CCC(=O)OCCNc1nc(-c2ccccc2)nc2ccccc12` the inhibition was 1.5% (inactive). With `CC1CC(C)CN(CCC(=O)Nc2ccc3c(c2)CCC3)C1` (stereo unspecified) the inhibition was 3.9% (inactive). In the case of `Fc1ccc(CNCc2ccc(Br)cc2)cc1`, the inhibition was 19.2% (inactive). With `Cc1cccc(C)c1NC(=O)Nc1ccccc1-n1ccnc1` the inhibition was 4% (inactive). For `CCCOC1CCCN(Cc2cn(C)nc2-c2ccccc2F)C1` (stereo unspecified), the inhibition was 3.9% (inactive). In the case of `C=CCn1c(C)cc(C2=NNC(=NCC)SC2)c1C`, the inhibition was 108% (active). For `O=C(NCC1COc2ccccc2O1)C1(c2ccccc2)CCCC1` (stereo unspecified), the inhibition was 9.6% (inactive). In the case of `Cc1ccc2[nH]c(=O)c(CN3CCCCC3)c(-c3ccccc3)c2c1`, the inhibition was 8.1% (inactive). With `OCCCC1CCCCN1Cc1nc(Cc2ccccc2Cl)no1` (stereo unspecified) the inhibition was 4.3% (inactive). With `COc1ccccc1NC(=O)c1c(Br)cnn1C` the inhibition was 25.4% (inactive). In the case of `Cc1c(C(=O)O)nnn1-c1nonc1N`, the inhibition was -8.4% (inactive). For `COc1ccc(-n2ncc3c(N4CCc5ccccc54)ncnc32)cc1`, the inhibition was 2.3% (inactive). With `Cc1ccc(NC(=O)Nc2ccccc2)c(Br)c1` the inhibition was 16.3% (inactive). In the case of `CC1(C)C2CC=C(/C=N/NC(=O)c3ccc(Cl)cc3)C1C2` (stereo unspecified), the inhibition was -5.9% (inactive). With `O=C(Nc1ccc(NC(=O)c2cccs2)cn1)c1ccco1` the inhibition was 48.3% (active). In the case of `CC(=O)Nc1ccc(NC(=O)COc2ccc(S(=O)(=O)NC(C)c3ccccc3)cc2)cc1` (stereo unspecified), the inhibition was 16.1% (inactive). For `O=C(NCCc1ccccc1)c1ccc(OCCOc2ccccc2)cc1`, the inhibition was -1.4% (inactive). With `COc1ccc(NS(=O)(=O)c2ccc(NC(=O)c3ccc(N(C)S(C)(=O)=O)cc3)cc2)cc1` the inhibition was 60.1% (active). With `Cc1ccc(Nc2nnc(SCc3ccccc3)s2)cc1` the inhibition was -15.7% (inactive). With `CC(C)c1nc(-c2ccccn2)no1` the inhibition was -0.3% (inactive). With `O=C(N/N=C/c1ccccc1O)/C(=C/c1ccccc1)CCO` the inhibition was 3.8% (inactive). In the case of `CCCNC(=O)c1c(N)n(-c2ccc(S(N)(=O)=O)cc2)c2nc3ccccc3nc12`, the inhibition was 21.5% (inactive). With `COc1cccc(/C=C/c2ccc3ccccc3n2)c1OC(C)=O` the inhibition was 89.8% (active). For `Cc1ccc(O)c(-c2cc(C(=O)NCc3ccccc3)[nH]n2)c1`, the inhibition was -0.7% (inactive). In the case of `Cc1ccc(Cn2ccc(NC(=O)c3cc(C(C)C)on3)n2)cc1`, the inhibition was 15.3% (inactive). With `O=C(Nc1cccnc1)c1noc2c1CCCCC2` the inhibition was 43.9% (active). For `OC(COc1ccc(CN2CCSCC2)cc1)CN1CCCCC1` (stereo unspecified), the inhibition was 4.3% (inactive). For `O=C(CC(O)(C(F)(F)F)C(F)(F)F)Nc1ccc(Cl)c(Cl)c1`, the inhibition was 65.1% (active). For `CCOC(=O)CNC(=O)CSc1ccc2nnc(-c3cccnc3)n2n1`, the inhibition was -10.3% (inactive). For `Nc1ncc(-c2cc3ccccc3oc2=O)s1`, the inhibition was 14.8% (inactive). With `COCC(C)NC(=O)CSc1nc2nn(-c3ccccc3)c(=O)c-2c2n1CCCCC2` (stereo unspecified) the inhibition was 2.7% (inactive). For `Cc1ccc(CN(C)CC(=O)Nc2cccc([N+](=O)[O-])c2)o1`, the inhibition was 5.5% (inactive). For `CCc1cc(-c2n[nH]c(=S)n2CC(C)C)cs1`, the inhibition was 5% (inactive). With `CN(C)CCOCCOc1ccc(Cl)c2ccccc12` the inhibition was 9.5% (inactive). For `Cn1cnnc1Sc1ccc(CN2CCN(C3CCCC3)C(CCO)C2)o1` (stereo unspecified), the inhibition was -6.5% (inactive). In the case of `CN(Cc1cccnc1)C(=O)c1cc(COc2ccc3ncccc3c2)on1`, the inhibition was 79.1% (active). For `O=C(CCc1ccccc1)Nc1cccc(-c2nnc(-c3ccco3)o2)c1`, the inhibition was 15.5% (inactive). For `Cc1ccsc1C(=O)OCC(=O)c1cc2ccccc2o1`, the inhibition was 13.5% (inactive). In the case of `O=C(NC(Nc1nc2ccc([N+](=O)[O-])cc2s1)(C(F)(F)F)C(F)(F)F)c1ccccc1`, the inhibition was 92.4% (active). In the case of `c1coc(CNc2ncnc3ccccc23)c1`, the inhibition was 61.2% (active). In the case of `Cc1ccc(N2C(=O)SC(N(CC(=O)O)c3ccc(C)cc3)C2=O)cc1` (stereo unspecified), the inhibition was 0.7% (inactive). In the case of `Cc1cc(=O)[nH]c(N/N=C/c2c(C)nn(-c3ccccc3Cl)c2Cl)n1`, the inhibition was 7.1% (inactive). In the case of `O=C(N/N=C/C=C/c1ccco1)c1cccs1`, the inhibition was -6.8% (inactive). With `CCCn1nc(C(=O)Nc2ccc3nc(C)sc3c2)c2ccccc2c1=O` the inhibition was 0.8% (inactive). In the case of `c1ccc(Cc2cc[n+](Cc3ccccc3)cc2)cc1`, the inhibition was 10.2% (inactive). In the case of `CO/N=C/CC(=O)c1ccc(OC)cc1`, the inhibition was 6.2% (inactive). In the case of `OCCC1CN(Cc2ccc(Oc3ncccn3)cc2)CCN1CCc1ccccc1` (stereo unspecified), the inhibition was 4.1% (inactive). For `CC(C)CNC(=O)CC(NCC(C)C)C(=O)O` (stereo unspecified), the inhibition was 17.2% (inactive). In the case of `O=C(C/C(=N\NC(=O)c1ccccc1Br)C(F)(F)F)c1cccs1`, the inhibition was -8.2% (inactive). With `Cc1cccc(C(=O)N2CCCN(C(=O)c3cccc(C)c3)CC2)c1` the inhibition was 3.3% (inactive). With `COC(=O)c1c(C)oc2ccc(N(C(=O)Oc3ccccc3)S(=O)(=O)c3ccccc3)cc12` the inhibition was 5.2% (inactive). In the case of `c1ccc(-n2ncc3c(N4CCCC4)ncnc32)cc1`, the inhibition was 46.7% (active). For `O=c1[nH]c(CCl)nc2cc(-c3ccc(Cl)cc3)sc12`, the inhibition was 51.2% (active). With `Cc1ccc(F)cc1NC(=O)Cc1nn(C)c(=O)c2ccccc12` the inhibition was 56.3% (active). For `O=c1c2ccccc2nc2n1C(CSCc1ccccc1)CS2` (stereo unspecified), the inhibition was 18.7% (inactive). In the case of `CNC(=O)CN1C(=O)c2ccccc2S1(=O)=O`, the inhibition was 10.2% (inactive). With `O=C(O)CCC(=O)Nc1nc2ccc([N+](=O)[O-])cc2s1` the inhibition was 13.9% (inactive). For `COc1ccc(OCC(=O)Nc2nnc(-c3ccco3)s2)cc1`, the inhibition was -12.3% (inactive). For `O=C(Nc1nc2ccccc2s1)c1ccc2c(c1)OCO2`, the inhibition was 61.3% (active). With `O=C(Cc1ccccc1)N1CCN(S(=O)(=O)c2ccc([N+](=O)[O-])cc2)CC1` the inhibition was -1.6% (inactive). For `COC(=O)Cn1cc(/C=C/[N+](=O)[O-])c2ccccc21`, the inhibition was -0.7% (inactive). In the case of `Cc1ccnc(NC(=O)c2ccoc2C)c1`, the inhibition was 10.5% (inactive). For `O=C(/C=C/c1ccccc1[N+](=O)[O-])OC1CCCCC1=O` (stereo unspecified), the inhibition was 4.5% (inactive). With `COC(=O)NC1(C(F)(F)F)NC(=O)N(C2CCCCC2)C1=O` (stereo unspecified) the inhibition was 7.4% (inactive). With `CCOC(=O)NN1C(=O)c2ccccc2NC1c1cccc(O)c1` (stereo unspecified) the inhibition was -10% (inactive). With `CN(CC(=O)Nc1cccc(F)c1)CC(=O)Nc1cccc([N+](=O)[O-])c1` the inhibition was -4.2% (inactive). In the case of `[O-][n+]1c2c(nn1-c1ccc(Cl)c(Cl)c1)-c1nonc1CC2`, the inhibition was 5.8% (inactive). For `CC(C)Cn1c(N)c(C(=O)NCc2cccs2)c2nc3ccccc3nc21`, the inhibition was -8.7% (inactive). With `CCN(CCn1cccn1)Cc1nc(-c2ccc(C(=O)OC)cc2)no1` the inhibition was 7.7% (inactive). In the case of `O=C(CP(=O)(c1ccccc1)c1ccccc1)N1CCOCC1`, the inhibition was 6.3% (inactive). With `CCCCCc1ccc(-c2ccc(OCC)cc2)nc1` the inhibition was 25.3% (inactive). In the case of `COc1ccc(C(=O)Nc2ccccc2C(=O)N/N=C/c2ccccc2OC)cc1`, the inhibition was 1.8% (inactive). For `CN(C)C(CNC(=O)c1cccc(C#N)c1)c1ccco1` (stereo unspecified), the inhibition was 5.3% (inactive). For `OCCn1c(-c2ccccc2)csc1=Nc1ccccc1`, the inhibition was 46.5% (active). For `CCSc1nnc(NC(=O)Cc2ccccc2OC)s1`, the inhibition was 1.7% (inactive). In the case of `CCOc1ccc(-c2nnc(-c3ccco3)o2)cc1`, the inhibition was 77.6% (active). With `CC(C)Cn1c(N)c(C(=O)COC(=O)CN2C(=O)C3CC=CCC3C2=O)c(=O)n(C)c1=O` (stereo unspecified) the inhibition was 30.1% (inactive). In the case of `N/C(=N\OC(=O)c1ccc2c(c1)OCO2)c1ccc(Br)cc1`, the inhibition was 9.8% (inactive). With `O=C(c1ccc(F)cc1)c1cn(Cc2ccc(F)cc2)c2cc3c(cc2c1=O)OCCO3` the inhibition was 4.1% (inactive). For `CC(C)C[C@@H](N)c1nnc(SCC(=O)c2ccc(Cl)cc2)o1`, the inhibition was 53.4% (active). For `O=C(O)c1ccccc1-c1ccccc1C(=O)NCc1cccnc1`, the inhibition was -4.3% (inactive).
